# The supplement of paper PMC8728848
# This is one part of a sample in which the strongest signals are shown more often than they occur.
# B1: PX14375C-bth-509-28-509 (Bacteroides thetaiotaomicron) (protein)
# chain: RSPQGQFTEDDNPNALVNGKIYNVYTMMRSFDITAGTPAIAIHYLRSEDSEKGSIPSDGSDVAEMYDDFLYTPTNGLLGSYWGKNYAIIYQCNDILDAIAEKETAGQTETEDIINKGEASFFRAYCYFNLVRAFGEVPLVTYKINDASEANIPKTTADKIYEQIDTDLKTAEESLPETWSTEYTGRLTWGAARSLHARTYMMRSDWDNMYKASTDVINKGLYNLKTPYNEIFTDDGENSGGSIFELQCTATAALPQSDVIGSQFCEVQGVRGAGQWDLGWGWHMATQLMADAYETGDPRKNATLLYFRKTDDEPITPENTNEPYGESPISPAMGAYFNKKAYTDPALRKEYTNKGFWVNIRLIRYSDVVLMAAEAANEKNIPGEAVDYLEMVRARARGTNTNILPKITTNDQGELREAIRHERRVELGLEPDRFYDLVRWGIASEVLHAAGKVNYQDKNALLPLPQSEIDKSKGVLVQNPDY
# Tests used:
# Assay in all cases: glycan array binding signal (z-score within array); higher = stronger binding
# Conditions in all cases: glycan notation: IUPAC condensed, linker removed
# [1] = biological target: Fuc(a1-2)Gal(b1-3)[Fuc(a1-4)]GlcNAc
# In short: (§1)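 Glycan array data were curated from 3228 arrays in the Consortium for Functional Glycomics database and kept only where the protein sequence was available. Glycan names were converted to IUPAC-condensed notation, and columns mapping to the same glycan were averaged. The binding signal is a within-array Z-score, averaged across arrays of the same protein sequence at different concentrations or buffers and across linkers. Negative Z-scores can be read as non-binding.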
# [2] = biological target: Fuc(a1-2)[Gal(a1-3)]Gal
# In short: as §1
# [3] = biological target: Fuc(a1-2)[Gal(a1-3)]Gal(b1-4)Glc
# In short: as §1
# [4] = biological target: Fuc(a1-2)[GalNAc(a1-3)]Gal(b1-3)GalNAc(a1-3)[Fuc(a1-2)]Gal(b1-4)GlcNAc
# In short: as §1
# [5] = biological target: Fuc(a1-2)[GalNAc(a1-3)]Gal(b1-3)GalNAc(b1-3)Gal(a1-4)Gal(b1-4)Glc
# In short: as §1
# [6] = biological target: Fuc(a1-2)[GalNAc(a1-3)]Gal(b1-3)GlcNAc(b1-2)Man(a1-3)[Fuc(a1-2)[GalNAc(a1-3)]Gal(b1-3)GlcNAc(b1-2)Man(a1-6)]Man(b1-4)GlcNAc(b1-4)[Fuc(a1-6)]GlcNAc
# In short: as §1
# [7] = biological target: Fuc(a1-2)[GalNAc(a1-3)]Gal(b1-4)GlcNAc(b1-6)GalNAc
# In short: as §1
# [8] = biological target: Gal(a1-3)Gal(b1-3)GlcNAc
# In short: as §1
# [9] = biological target: Gal(a1-3)Gal(b1-4)Glc
# In short: as §1
# [10] = biological target: Gal(a1-3)Gal(b1-4)GlcNAc(b1-2)Man(a1-3)[Gal(a1-3)Gal(b1-4)GlcNAc(b1-2)Man(a1-6)]Man(b1-4)GlcNAc(b1-4)GlcNAc
# In short: as §1
# [11] = biological target: Gal(a1-3)Gal(b1-4)[Fuc(a1-3)]GlcNAc(b1-2)Man(a1-3)[Gal(a1-3)Gal(b1-4)[Fuc(a1-3)]GlcNAc(b1-2)Man(a1-6)]Man(b1-4)GlcNAc(b1-4)GlcNAc
# In short: as §1
# [12] = biological target: Gal(a1-3)GalNAc
# In short: as §1
# [13] = biological target: Gal(a1-3)[Gal(a1-4)]Gal(b1-4)GlcNAc
# In short: as §1
# [14] = biological target: Gal(a1-4)Gal(b1-4)GlcNAc(b1-2)Man(a1-3)[Gal(a1-4)Gal(b1-4)GlcNAc(b1-2)Man(a1-6)]Man(b1-4)GlcNAc(b1-4)GlcNAc
# In short: as §1
# [15] = biological target: Gal(a1-4)Gal(b1-4)GlcNAc(b1-3)Gal(b1-4)Glc
# In short: as §1
# [16] = biological target: Gal(b1-3)Gal(b1-4)GlcNAc
# In short: as §1
# [17] = biological target: Gal(b1-3)GlcNAc
# In short: as §1
# [18] = biological target: Gal(b1-3)GlcNAc(b1-3)Gal(b1-4)GlcNAc
# In short: as §1
# [19] = biological target: Gal(b1-3)GlcNAc(b1-3)Gal(b1-4)[Fuc(a1-3)]GlcNAc(b1-6)[Gal(b1-3)GlcNAc(b1-3)]Gal(b1-4)Glc
# In short: as §1
# [20] = biological target: Gal(b1-3)[Fuc(a1-4)]GlcNAc(b1-2)Man(a1-3)[Gal(b1-3)[Fuc(a1-4)]GlcNAc(b1-2)Man(a1-6)]Man(b1-4)GlcNAc(b1-4)[Fuc(a1-6)]GlcNAc
# In short: as §1
# [21] = biological target: Gal(b1-4)Glc6S
# In short: as §1
# [22] = biological target: Gal(b1-4)GlcNAc(a1-6)Gal(b1-4)GlcNAc
# In short: as §1
# [23] = biological target: Gal(b1-4)GlcNAc(b1-2)Man(a1-3)[Gal(b1-4)GlcNAc(b1-2)Man(a1-6)]Man(b1-4)GlcNAc(b1-4)GlcNAc
# In short: as §1
# [24] = biological target: Gal(b1-4)GlcNAc(b1-2)[Gal(b1-4)GlcNAc(b1-4)]Man(a1-3)[Gal(b1-4)GlcNAc(b1-2)[Gal(b1-4)GlcNAc(b1-6)]Man(a1-6)]Man(b1-4)GlcNAc(b1-4)GlcNAc
# In short: as §1
# [25] = biological target: Gal(b1-4)GlcNAc(b1-3)Gal(b1-3)GalNAc
# In short: as §1
# [26] = biological target: Gal(b1-4)GlcNAc(b1-3)Gal(b1-4)GlcNAc(b1-2)Man(a1-3)[Gal(b1-4)GlcNAc(b1-3)Gal(b1-4)GlcNAc(b1-2)Man(a1-6)]Man(b1-4)GlcNAc(b1-4)GlcNAc
# In short: as §1
# [27] = biological target: Gal(b1-4)GlcNAc(b1-3)Gal(b1-4)GlcNAc(b1-2)[Gal(b1-4)GlcNAc(b1-3)Gal(b1-4)GlcNAc(b1-6)]Man(a1-6)[Gal(b1-4)GlcNAc(b1-3)Gal(b1-4)GlcNAc(b1-2)Man(a1-3)]Man(b1-4)GlcNAc(b1-4)[Fuc(a1-6)]GlcNAc
# In short: as §1
binder,measurement,setting,value
B1,glycan array binding signal (z-score),[1],-0.397
same,glycan array binding signal (z-score),[2],-0.193
same,glycan array binding signal (z-score),[3],0.04
same,glycan array binding signal (z-score),[4],-0.112
same,glycan array binding signal (z-score),[5],-0.355
same,glycan array binding signal (z-score),[6],-0.19
same,glycan array binding signal (z-score),[7],3.04
same,glycan array binding signal (z-score),[8],-0.256
same,glycan array binding signal (z-score),[9],-0.196
same,glycan array binding signal (z-score),[10],0.762
same,glycan array binding signal (z-score),[11],1.41
same,glycan array binding signal (z-score),[12],-0.254
same,glycan array binding signal (z-score),[13],2.55
same,glycan array binding signal (z-score),[14],-0.374
same,glycan array binding signal (z-score),[15],-0.341
same,glycan array binding signal (z-score),[16],-0.316
same,glycan array binding signal (z-score),[17],-0.186
same,glycan array binding signal (z-score),[18],-0.144
same,glycan array binding signal (z-score),[19],-0.581
same,glycan array binding signal (z-score),[20],0.351
same,glycan array binding signal (z-score),[21],0.533
same,glycan array binding signal (z-score),[22],-0.071
same,glycan array binding signal (z-score),[23],6.16
same,glycan array binding signal (z-score),[24],1.28
same,glycan array binding signal (z-score),[25],-0.287
same,glycan array binding signal (z-score),[26],4.35
same,glycan array binding signal (z-score),[27],12.3
